Usually AC50 stands for the midpoint of the concentration-response curve, whichever way the signal moves.

Calls of active or inactive are those of the source. Rule for the calls: active = hit-call score of the fitted dose curve at least 0.9, where 1 is the maximum; inactive = score below 0.9.

Nuclear respiratory factor 1 (Homo sapiens), sequence (Q16656 whole entry, looked up): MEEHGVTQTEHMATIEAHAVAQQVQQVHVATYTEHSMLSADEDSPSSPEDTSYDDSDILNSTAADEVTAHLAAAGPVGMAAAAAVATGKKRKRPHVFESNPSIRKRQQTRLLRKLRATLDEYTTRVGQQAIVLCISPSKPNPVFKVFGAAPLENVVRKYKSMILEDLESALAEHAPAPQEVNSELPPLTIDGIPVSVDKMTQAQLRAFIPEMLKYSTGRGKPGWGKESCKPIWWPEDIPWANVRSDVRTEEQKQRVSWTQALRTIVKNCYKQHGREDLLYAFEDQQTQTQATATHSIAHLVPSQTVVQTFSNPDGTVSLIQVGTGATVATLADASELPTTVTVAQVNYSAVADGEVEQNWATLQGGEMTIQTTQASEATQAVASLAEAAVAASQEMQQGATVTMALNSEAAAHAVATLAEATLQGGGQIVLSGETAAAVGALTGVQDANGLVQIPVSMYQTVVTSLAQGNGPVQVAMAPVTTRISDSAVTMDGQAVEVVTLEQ

For this assay, the target named is Nuclear respiratory factor 1 (Homo sapiens) (UniProt Q16656). Nature of the assay: ATG_NRF1_CIS: Attagene CIS-FACTORIAL HepG2 Assay for human Nuclear Respiratory Factor 1 (NRF1) Orphan Gene (AID 2282987). As to conditions: HepG2 NRF1 cis-element reporter, Attagene multiplex; actives raise or lower the signal. The method, then:
ATG_CIS is a cell-based, multiplexed-readout assay that uses HepG2, a human liver cell line, with measurements taken at 24 hours after chemical dosing in a 24-well plate.ATG_NRF1_CIS is one of 52 assay component(s) measured or calculated from the ATG_CIS assay. It is designed to make measurements of mRNA induction, a form of inducible reporter, as detected with fluorescence intensity signals by Reverse transcription polymerase chain reaction (RT-PCR) and Capillary electrophoresis technology.Data from the assay component ATG_NRF1_CIS was analyzed into 1 assay endpoint. This assay endpoint, ATG_NRF1_CIS, was analyzed with bidirectional fitting relative to DMSO as the negative control and baseline of activity. Using a type of inducible reporter, measures of mRNA for gain or loss-of-signal activity can be used to understand the reporter gene at the transcription factor-level as they relate to the gene NRF1. Furthermore, this assay endpoint can be referred to as a primary readout, because this assay has produced multiple assay endpoints where this one serves a reporter gene function. To generalize the intended target to other relatable targets, this assay endpoint is annotated to the dna binding intended target family, where the subfamily is nuclear respiratory factors.
Human liver HepG2 cells are transiently transfected with multiple reporter transcription units (MRTUs) in 6-well plates using FuGene 6 reagent (Roche; 3 ml FuGene/1 mg DNA). The MRTU constructs are regulated by a cis-regulating element (promoter). […] A major difference between the CIS and TRANS system is that in CIS activities of endogenous TFs are measured, whereas the TRANS assay evaluates changes in activities of exogenous, chimeric NR-Gal4 proteins. […] At the end of 24 hour incubation, total RNA was isolated using TriZol reagent (Invitrogen). The isolated RNA is then reverse-transcribed using oligo(dT) primer and Mo-MLV reverse transcriptase (Invitrogen) with DNAse I (Ambion) treatment for 30 min. The one-tenth of the produced cDNA was amplified by PCR using Taq DNA polymerase (Invitrogen) and two reporter sequence-specific primers. The PCR products were fluorescently labeled by primer extension with 6-arboxyfluorescein (6-FAM) 5'-labeled reporter sequence-specific primer (2 min at 95 C, 20 s at 68 C and 10 min at 72 C) and these products were digested with 5U of HpaI (New England Biolabs) for 2h at 37 C. The fragments were purified using Qiaquick PCR columns (Qiagen), analyzed on an ABI 3130xL genetic analyzer (Applied Biosystems) with peak positions identified by using a set of X-rhodamine (ROX)-labeled MapMarker1000 molecular weight standards (BioVentures). The raw capillary electrophoresis data was processed using Attagraph software (Attagene).
Regarding `COc1ccc(CCC(C)=O)cc1`, the result was inactive. With `COC(CC(C)CCCC(C)(C)O)OC` (stereo not given), the outcome was inactive. Turning to `CCN(CC)C(=O)N(CC)CC`, the result was inactive. Still for that read-out and setting: under `CC=Cc1ccc(OC)c(OC)c1` stands “inactive”; under `CC1=C(Br)C(=O)C(Br)=C/C1=C(/c1ccccc1S(=O)(=O)O)c1cc(Br)c(O)c(Br)c1C`, “inactive”. The same measure, in the same setting: under `C=C(C)C(=O)OCCOCCOCCOC(=O)C(=C)C` stands “inactive”; under `CC(C)(N=C=O)c1cccc(C(C)(C)N=C=O)c1`, “inactive”; under `C[C@@H]1CCN(C(=O)[C@H](CCCN=C(N)N)NS(=O)(=O)c2cccc3c2NC[C@H](C)C3)[C@@H](C(=O)O)C1`, “inactive”. Same read-out and setting: under `O=C(O)CCCCCCCCCCCC(=O)O` stands “inactive”; under `CC(C)CCCCCCCCCCCCCCC(=O)O`, “inactive”; under `CCc1ccc(O)c(OC)c1`, “inactive”. Take `O=C(O)c1ccc(O)cc1`: the call was inactive. Same read-out and setting: the entry for `FC(F)(F)COCC(F)(F)F` is “inactive”; for `Cc1ccc(S(N)(=O)=O)cc1` it is “inactive”. On the same count and under the same terms, under `CC[N+](C)(CC)CC` stands “inactive”.

For `Cc1ccc(S(=O)(=O)Oc2ccc(N=Nc3ccc(-c4ccc(N=Nc5c(O)ccc6cc(S(=O)(=O)O)cc(S(=O)(=O)O)c56)c(C)c4)cc3C)cc2)cc1`, the call was inactive. Same read-out and setting: the entry for `COC(=O)C=C(C)CCC=C(C)C` is “inactive”; for `O=C1c2ccccc2C(=O)c2c(O)ccc(O)c21` it is “inactive”. Turning to `O=C(O)CCCCCCCCC(=O)O`, the result was inactive. On the same count and under the same terms, the entry for `NC(=S)NNC(N)=S` is “inactive”. As to `O=[N+]([O-])c1ccc(O)cc1C(F)(F)F`, the half-maximal activity concentration (AC50) was 25.2 µM (active). Take `O=CCc1ccccc1`: the call was inactive. Same read-out and setting: under `CC1(C)C2=CCCC(C)(C)[C@]23CC[C@H]1C3` stands “inactive”; under `CC(C)CCCCCCc1ccc(OCCOCCO)cc1`, “inactive”; under `CC(=O)O[C@H]1C[C@@H]2CC[C@@]1(C)C2(C)C`, “inactive”. Same read-out and setting: the entry for `CCCC(=O)c1ccccc1` is “inactive”; for `O=c1c(O)c(-c2ccc(O)cc2)oc2cc(O)cc(O)c12` it is “inactive”. The same measure, in the same setting: the entry for `COc1ccc(CCO)cc1` is “inactive”; for `CS(C)=O` it is “inactive”; for `C=C(C#N)C(=O)OCC` it is “inactive”.

As for `O=Cc1ccccc1S(=O)(=O)O`, the result was inactive. Still for that read-out and setting: the entry for `COc1ccccc1N=Nc1c(S(=O)(=O)O)cc2cc(S(=O)(=O)O)cc(NC(C)=O)c2c1O` is “inactive”; for `CCCCCCC(O)CCCCCCCCCCC(=O)O` (stereo not given) it is “inactive”. `O=[N+]([O-])c1cccc(Cl)c1`: the outcome was inactive. On the same count and under the same terms, the entry for `O=C1OC2(c3ccccc31)c1ccc(O)c(Br)c1Oc1c2ccc(O)c1Br` is “inactive”.

As to `CCOC(=O)C(C#N)=C(c1ccccc1)c1ccccc1`, the half-maximal activity concentration (AC50) is 55.2 µM (active). On to `CCCC(=O)OC(C)(C)Cc1ccccc1`, for which the molecule was called inactive. On the same count and under the same terms, under `CN(C)CCOC(C)(c1ccccc1)c1ccccn1` (stereo not given) stands “inactive”; under `CC(=O)NCCO`, “inactive”. On the same count and under the same terms, the entry for `O=C(O)c1cc(C(=O)O)cc([N+](=O)[O-])c1` is “inactive”.

The values above are taken from PubChem BioAssay (EPA / NIEHS).
